Screening data (PubChem BioAssay)
Most compounds without a hit are left out; they make up all but 2.2% or so of the library.
TDP43 rescue: rescues yeast growth from TDP-43 toxicity. TDP-43 expressing yeast growth rescue, BacTiter-Glo, 24 h. Potency, µM (top dose mostly 46.1 µM), inactives show top-dose growth rescue (activation), actives largely listed as activators. actives 1.8% (n = 410,000). AID 652104; further: % of control where 0% means no effect; nearly all actives have a fitted effect of over 50% in size
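In this qHTS, compounds that restore growth of yeast expressing TDP-43 appear as activators. Cells (OD600=0.02, galactose medium, raffinose-pregrown) are incubated with compound 24 hr at 30 deg C and growth is quantified by BacTiter-Glo.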
Mito fusion yeast: inhibitors of mitochondrial division or activators of mitochondrial fusion; S. cerevisiae fusion-defective mutant growth rescue, CellTiterGlo 48 h; Potency, µM (highest dose often 46.1 µM), for the others: at the highest dose growth rescue (activation), usual class: activators; actives 0.23% (n = 320,000); AID 485298; further: % of control where 0% means no effect; nearly all actives have a fitted effect of over 45% in size
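Compounds are tested for their ability to restore growth of mitochondrial fusion-defective yeast strains at non-permissive 37C in YPEG medium over 48 hours. Viability is quantified by luciferase luminescence.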
FUS suppressor: FUS proteinopathy suppression in yeast; S. cerevisiae FUS-expressing, growth rescue, OD600, 24 h; Potency, µM (doses to about 76.6 µM), usual class: activators; actives 0.24% (n = 390,000);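 further: plate controls were DMSO vehicle for no effect and reference control for full effect; nearly all actives have a fitted effect of over 55% in size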
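Read-out: OD at 600 nm after 24hr at 30C, reporting rescue of FUS-induced yeast toxicity. Cells at OD 0.005 in galactose (2%) minimal medium; compounds tested in a dilution series; CP55940 titration from 92uM final as control.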
Abeta rescue: compounds reversing amyloid beta toxicity in yeast; yeast expressing A-beta42, growth rescue, OD600, 48 h; response scale: 0% DMSO, 100% iron-clioquinol control; Potency, µM (highest dose often 46.1 µM), hits mostly activators; actives 0.063% (n = 410,000); AID 1347071; further: nearly all actives have a fitted effect of over 55% in size
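Growth rescue measured by 600 nm absorbance after 48 h yeast culture at 30 C with compound. Values normalized between DMSO and an equimolar ferric chloride plus clioquinol control.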
aSyn rescue: rescues yeast growth from alpha-synuclein toxicity | AID 652106 | Potency, µM (series often up to 46.1 µM), inactives show at the highest dose growth rescue (activation), most hits filed as activators | actives 0.14% (n = 370,000) | Yeast expressing alpha-synuclein, growth rescue, BacTiter-Glo, 24 h; further: % of control where 0% means no effect; nearly all actives have a fitted effect of over 65% in size
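Screening used galactose-induced yeast with toxic alpha-synuclein levels, exposed to compound for 24 hr at 30 deg C. Cell growth, read with BacTiter-Glo luminescence, gave the measured signal.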
Active calls of the source: *; i = inactive; ? = inconclusive; nt = no result given. The call rests on the fitted dose curve; in most records, active means well fitted curve in the direction sought with a large enough effect; inconclusive means small, poorly fitted or top-dose-only effect, or another doubt; inactive means no such curve, though single readings can be large; an effect the other way counts as inactive or inconclusive. Potency means the concentration at half of the fitted maximal effect.

SMILES	TDP43 rescue	Mito fusion yeast	FUS suppressor	Abeta rescue	aSyn rescue
Cc1ccc2cc(F)c(F)c(F)c2n1	?	nt	i	i	-1%
CCn1nc(-c2ccc(C)cc2)nc2c(=O)n(C)c(=O)nc1-2	nt	nt	nt	nt	-83%
O=C(N/N=C/c1sc(N2CCOCC2)nc1-c1ccccc1)c1ccccc1O	14µM*	9%	i	i	-6%
CCCNc1nc(Nc2ccc(C)cc2)nc(N2CCCC2)n1	11µM*	4%	i	i	1%
COc1cccc(C2=CC(=O)C[C@H](c3ccc4c(c3)OCO4)C2)c1OC	13µM*	12%	?	i	-2%
Cc1ccc(CNc2cc(C)nc3nc(-c4cccc(C)c4)nn23)cc1	20µM*	nt	i	i	-4%
CCC[C@H]1[C@@H](OC(=O)NC2CCCCC2)CC[C@@]23CCCN2C(=O)CCC[C@@H]13	nt	nt	i	nt	nt
CCC(C(=O)Nc1ccccc1N1CCCC1)c1cccc(OC)c1 (stereo not drawn)	nt	nt	i	nt	nt
CCC1CCCCN1S(=O)(=O)c1ccc(NC(=O)c2cccs2)cc1 (stereo not drawn)	-14%	16µM*	i	i	0%
O=C(Cc1ccc(-n2cccc2)cc1)N1CCN(c2ccccc2F)CC1	18µM*	10%	nt	i	0%
COc1cccc(NC(=O)CN(C)CC(=O)Nc2ccc(Cl)cc2[N+](=O)[O-])c1	18µM*	-4%	i	i	7%
O=C(Cc1ccccc1)N(Cc1cccnc1)c1nc2c(Cl)cccc2s1	20µM*	nt	i	i	nt
CCN(CC)C(=O)c1oc(=O)c2ccccc2c1-c1ccc(C)cc1	nt	nt	i	nt	nt
CCNc1nc(N)nc(-c2cc(Cl)ccc2O)n1	3.2µM*	-27%	i	i	2%
O=C(NCc1cccs1)C1CCC(CNS(=O)(=O)c2cccc3cccnc23)CC1 (stereo not drawn)	nt	nt	i	nt	nt
CCc1c(-c2ccccc2F)ncn1Cc1cccc(-c2ccccc2)c1	20µM*	nt	?	i	-23%
Cc1[nH]n(-c2ccccc2)c(=O)c1Sc1ccc(Cl)cc1	10%	25%	i	i	-54%
Cc1ccc(C2=CC(c3ccccc3)n3ncnc3N2)cc1 (stereo not drawn)	13µM*	nt	i	i	8%
COC(=O)[C@@]12CCCCC3=C1N(CCC3)C(=O)[C@H]2CC(=O)NCc1ccc(C)o1	nt	nt	i	nt	nt
C1=C(c2ccccc2)Nc2ncnn2C1c1ccccc1 (stereo not drawn)	20µM*	nt	i	i	-3%
Cc1ccc(C)c(N2CCN(C(=O)c3ccc4nsnc4c3)CC2)c1	11µM*	27%	i	i	4%
COc1ccccc1CNS(=O)(=O)c1ccc(Cl)s1	13µM*	-6%	i	i	16%
Cc1ccc(C)c(S(=O)(=O)N2CCNCC2)c1	-20%	-4%	i	i	-3%
OCCNc1nc(SCc2ccccc2)nc2sc3c(c12)CCC3	10µM*	5%	nt	i	-11%
O=C(NNc1nc2cc3c(cc2s1)OCCO3)c1ccc(F)cc1	10µM*	1%	i	?	0%
Cc1ccc(-n2ncc3c(NCCCn4ccnc4)ncnc32)cc1C	6%	nt	i	i	nt
COc1ccc(-c2cc(C(=O)N(C3CCCCC3)C3CCCCC3)no2)cc1	nt	nt	i	nt	nt
CCCCc1ccc(CC(=O)NO)cc1	nt	nt	nt	nt	16µM*
O=[N+]([O-])c1ccc(N2CCN(c3ccccc3O)CC2)c(Cl)c1	14%	19%	i	i	5%
